In PubChem BioAssay AID1851 (National Center for Advancing Translational Sciences (NCATS), 2009):
Several values for one entry are separate records, joined by “and”; a condition that tells them apart may be missing. Equal entries are not always repeated. Out of some 16,000 compounds screened, about 5,700 (36%) were called active. Not shown: some 24% with an inconclusive outcome. Calls follow the shape of the dose curve; as a rule, active = well fitted curve in the direction sought with a large enough effect; inconclusive = small, poorly fitted or top-dose-only effect, or effect the other way; inactive = no such curve, though single readings can be large or run the other way. This is one part of the list.

The compounds below were run against Cytochrome P450 1A2 (Homo sapiens) (UniProt P05177) (assay: Cytochrome panel assay with activity outcomes). Details: recombinant CYP, pro-luciferin dealkylation, luminescence, p450-cyp1a2; series mostly up to 57.1 µM.
Cytochrome P450 1A2 (Homo sapiens), sequence (P05177 whole entry, looked up): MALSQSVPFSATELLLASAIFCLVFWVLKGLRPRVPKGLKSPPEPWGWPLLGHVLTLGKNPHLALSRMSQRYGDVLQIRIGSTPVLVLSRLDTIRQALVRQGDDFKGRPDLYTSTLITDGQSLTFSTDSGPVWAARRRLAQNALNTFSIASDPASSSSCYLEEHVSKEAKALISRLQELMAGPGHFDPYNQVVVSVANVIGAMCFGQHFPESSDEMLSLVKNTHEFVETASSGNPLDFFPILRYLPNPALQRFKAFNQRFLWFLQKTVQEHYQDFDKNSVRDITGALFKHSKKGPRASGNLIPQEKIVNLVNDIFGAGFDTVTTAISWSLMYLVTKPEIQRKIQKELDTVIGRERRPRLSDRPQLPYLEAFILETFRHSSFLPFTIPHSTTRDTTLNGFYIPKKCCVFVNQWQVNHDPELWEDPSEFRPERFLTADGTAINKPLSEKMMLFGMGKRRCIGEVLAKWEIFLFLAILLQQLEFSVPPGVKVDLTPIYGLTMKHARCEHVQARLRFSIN
% is scaled to controls: 0 for no effect and ±100 for the full control effect.

| SMILES | activity, negative = inhibition | AC50 |
| --- | --- | --- |
| CCCNC(=O)CSc1nc(-c2cccs2)cc(C(F)(F)F)n1 | – | 2.51 µM (active) |
| COc1ccc(/C=N/NC(=O)CCc2ccccc2)cc1O | – | 25.1 µM (active) |
| Cc1cc(C(F)(F)F)n2nc(-c3cnn(C)c3C(F)(F)F)c(Cl)c2n1 | – | 0.178 µM (active) |
| CCOc1ccc(/C=C/C(=O)Nc2ccc(OC)cc2[N+](=O)[O-])cc1 | – | inactive |
| COc1cc(CNC2CCCC2)cc(Cl)c1OCc1ccccc1Cl | – | 0.708 µM (active) |
| Cc1ccc(NC(=O)CSCC(=O)Nc2ccc(N3CCOCC3)c(Cl)c2)cc1 | – | inactive |
| CCN(Cc1ccccc1)Cc1cccc([N+](=O)[O-])c1 | – | 5.01 µM (active) |
| Cc1ccccc1-c1nc(N(C)C)c2ccccc2n1 | – | 0.631 µM (active) |
| CN(C)c1nc(NCc2ccccc2)nc(N/N=C/c2ccc(Cl)cc2Cl)n1 | – | inactive |
| Cc1ccccc1[C@@H](OCCN(C)C)c1ccccc1 | – | inactive |
| O=C(O)C1CCN(c2c([N+](=O)[O-])cc(C(F)(F)F)cc2[N+](=O)[O-])CC1 | – | inactive |
| Oc1ccc([C@@H]2CNCc3sccc32)cc1O | – | inactive |
| O=C(c1ccco1)N1CCC2(CC1)CN(c1ccccc1)C2 | – | inactive |
| CN(C)c1ncc2nc(-c3ccccc3)c(=O)n(C3CC3)c2n1 | – | 2.51 µM (active) |
| COC(=O)N1CCC2(CCN(C(=O)Nc3cccc(F)c3)CC2)CC1 | – | 12.6 µM (active) |
| Cc1c(Cl)cccc1NC(=O)C[C@H]1Sc2ccccc2NC1=O | -23.2% [at 2.29 µM] (inactive) | – |
| C[C@]12C=CC(=O)C=C1CC[C@@H]1[C@H]3C[C@@H](O)[C@](O)(C(=O)CO)[C@@]3(C)C[C@H](O)[C@]12F | – | inactive |
| CCN(CC)CCOC(=O)C(c1ccccc1)c1ccccc1 | – | 5.01 µM (active) |
| COc1ccc(C(C(=O)NC2CCCC2)N(C(=O)c2snc(-c3ccc(F)cc3)c2N)c2ccccc2)cc1 (stereo not given) | – | inactive |
| Nc1ncnc(N(c2ccccc2)C2CCCCC2)c1[N+](=O)[O-] | – | inactive |

| SMILES | activity, negative = inhibition | AC50 |
| --- | --- | --- |
| CC(C)(C)OC(=O)[C@H]([C@@H]1N[C@@H](C(=O)O)C(C)(C)S1)N1C(=O)c2ccccc2C1=O | -1.41% [at 2.29 µM] (inactive) | – |
| CCOC(=O)[C@H](CCc1ccccc1)N[C@@H](C)C(=O)N1CCC[C@H]1C(=O)O | -6.41% [at 25.6 µM] (inactive) | – |
| CN(Cc1cccc2ccccc12)Cc1cccc2ccccc12 | – | 3.16 µM (active) |
| CCCCOc1cc(C[C@@H]2CNC(=O)N2)ccc1OC | – | 10 µM (active) |
| O=c1[nH]c(=O)n(Cc2ccco2)c2c1C(C(F)(F)F)(C(F)(F)F)N=C(CCC1CCCCC1)N2 | – | inactive |
| CCN(c1nc(N)c(C(=O)N=C(N)N)nc1Cl)C(C)C | – | 2 µM (active) |
| Cc1ccc(OC[C@H](O)[C@H](C)NC(C)C)c2c1CCC2 | – | 1.58 µM (active) and 398 nM (active) |
| O[C@@](CCN1CCCCC1)(c1ccccc1)C1CCCCC1 | – | inactive |
| Nc1nc(N)c2[nH]c(CNc3ccc(C(=O)O)cc3)nc2n1 | -9.57% [at 11.4 µM] (inactive) | – |
| CCCN1CCC(=NNC(=O)c2ccc(Br)o2)CC1 | – | 8.91 µM (active) |
| CCOC(=O)C1CCCN(C/C=C/c2ccccc2[N+](=O)[O-])C1 (stereo not given) | – | 4.47 µM (active) |
| NC(=O)C1(N2CCCCC2)CCN(C(=O)c2ccc(-n3cnnn3)cc2)CC1 | – | inactive |
| Cc1cc(NC(=O)c2ccc(S(=O)(=O)Nc3ccccc3)cc2)no1 | – | 5.01 µM (active) |
| CN(C)C(=O)CCc1nc(-c2ccc(C(C)(C)C)cc2)no1 | – | 6.31 µM (active) |
| Cc1ccccc1C(=O)NC(C)c1ccc2c(c1)CCCC2 (stereo not given) | – | 11.2 µM (active) |
| CC(C)(C)c1nnc(NC(=O)NS(=O)(=O)c2ccccc2)s1 | – | inactive |
| CCNc1nc(NCC)nc(ON=C(C)C)n1 | – | 14.1 µM (active) |
| CC(C)(C)Nc1nc(N2CCCC2)nc(N2CCCC2)n1 | – | 0.631 µM (active) |
| C[C@@H]1C[C@@H]2[C@H]3CCC4=CC(=O)C=C[C@]4(C)[C@]3(F)[C@@H](O)C[C@@]2(C)[C@@]1(O)C(=O)CO | – | inactive |
| Cc1ccc(S(=O)(=O)N(CC(=O)N/N=C/c2ccc(F)cc2)c2cccc3cccnc23)cc1 | – | inactive |

| SMILES | activity, negative = inhibition | AC50 |
| --- | --- | --- |
| CC(=O)NCCNc1nc(-c2ccc(C(=O)N(C)C)cc2)nc2ccccc12 | – | inactive |
| Cc1sc(=NC(=O)c2ccco2)n(C)c1-c1ccc(F)cc1 | – | 8.91 µM (active) |
| S=c1c2[nH]cnc2ncn1CCSc1ncnc2nc[nH]c12 | -16.9% [at 11.4 µM] (inactive) | – |
| C[C@@]12CC[C@@H]3c4ccc(O)cc4CC[C@H]3[C@H]1C[C@@H](O)[C@H]2O | -6.98% [at 25.6 µM] (inactive) | – |
| Cc1ccc(NC(=O)CCc2c(C)nc3ncnn3c2C)nc1 | – | inactive |
| CC1(C)S[C@@H]2[C@H](NC(=O)[C@@H](NC(=O)N3CCNC3=O)c3ccccc3)C(=O)N2[C@H]1C(=O)O | 1.79% [at 25.6 µM] (inactive) | – |
| O=C(NNC(=S)Nc1ccccc1)C1CC1 | – | inactive |
| CN(Cc1ccco1)c1ccnc(-c2ccccc2C(F)(F)F)n1 | – | 2.51 µM (active) |
| COc1ccc2[nH]cc(CCNc3ccnc(-c4ccccc4Cl)n3)c2c1 | – | 0.398 µM (active) |
| COC(=O)[C@H]1C[C@@H]1[C@H](NC(=O)Oc1ccc(F)cc1)c1ccccc1 | – | 1 µM (active) |
| CCCc1nn2c(=O)c(C(c3ccc(C)cc3)c3c(O)nc4sc(CCC)nn4c3=O)c(O)nc2s1 | – | inactive |
| CC(=O)C1=C(NC(=O)c2ccc(F)cc2)CC2C1C2(C)C (stereo not given) | – | 0.2 µM (active) |
| CC(=O)OCC1=C(C(=O)O)N2C(=O)[C@@H](NC(=O)CSc3ccncc3)[C@@H]2SC1 | – | inactive |
| Cn1cccc1C(=O)N1CCC2(CCN(Cc3nccs3)CC2)CC1 | – | inactive |
| O=c1ccc(NS(=O)(=O)c2ccccc2)cn1Cc1ccc(Cl)c(Cl)c1 | – | inactive |
| C/C(=C\C1CCCCC1)C(NC(=O)c1ccc(C(F)(F)F)cc1)c1ccc(-c2ccccc2)cc1 (stereo not given) | – | inactive |
| CC(C)NCCCOc1ccc(Cl)cc1Br | – | 0.631 µM (active) |
| CS(=O)(=O)Nc1cccc(-c2ccc3ncnc(NC4CC4)c3c2)c1 | – | 0.631 µM (active) |
| Cc1ccc(C(C(=O)NC2CCCCC2)N(CC2CCCO2)C(=O)CNC(=O)c2cccs2)cc1 (stereo not given) | – | inactive |
| N[C@H](CCC(=O)NCS(=O)(=O)O)C(=O)O | – | inactive |
